Here are results for six molecules from PubChem BioAssay.

For assay [1], the system named is Botulinum neurotoxin type F light chain protease (Clostridium botulinum). In words: Botulinum neurotoxin type F light chain protease inhibition, multiplex microsphere flow cytometry, validation set (AID 588459). The conditions noted are these: multiplex microsphere protease substrate cleavage assay, at 10 µM, stronger effect = higher value.
Assay [2] deals with Botulinum neurotoxin type A (Clostridium botulinum) (UniProt P0DPI0). The experiment in a line: BoNT/A light chain protease inhibitors, biochemical, multiplex microsphere flow cytometry, validation set (AID 588460). The conditions noted are these: at 10 µM, stronger effect = higher value. Background: In flow cytometry, cells or beads pass a laser one at a time.
A short description of assay [3]: RPL19A-GFP modulators, yeast TOR pathway, confirmation, cell-based, S. cerevisiae, flow cytometry, cherry picks, mother/daughter gates (AID 2270;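 active means GFP response below 50% of the DMSO control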). The conditions noted are these: S. cerevisiae RPL19A-GFP strain, 3 h, at 10 µM, stronger effect = lower value, 100 = same GFP as DMSO wells.
Assay [4] can be described thus: LAP4-GFP expression modulators in yeast, confirmation, cell-based, cherry picks, flow cytometry, mother/daughter gates (AID 2271;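 active means GFP response above 150% of the DMSO control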;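 further: ratio of sample to DMSO plate mean so 100% equals DMSO level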). The note with it: S. cerevisiae LAP4-GFP strain, 3 h, at 10 µM, stronger effect = higher value.
A short description of assay [5]: modulators of CIT2-GFP expression in yeast, confirmation, S. cerevisiae, GFP fusion, cherry picks, mother/daughter gates (AID 2274;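 active means GFP response above 150% of the DMSO level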). The conditions noted are these: S. cerevisiae CIT2-GFP strain, flow cytometry, 3 h, at 10 µM, stronger effect = higher value.
The nature of assay [6]: inhibitors of CD8+ T cell-vesicle binding, pilot screen, LFA-1/ICAM-1 modulator project, MLPCN validation set, flow cytometry (AID 2523;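 active means response below a set limit, under 55% cells CD8-positive and vesicle-bound, and CD8 cells' 90th-percentile brightness under 279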;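 on vesicle binding response: mean PE anti-B7-1 fluorescence of CD8+ cells relative to row control; 100% = QL9-loaded vesicles with DMSO vehicle in the same plate row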). The conditions noted are these: 2C mouse CD8+ T cells, at 7 µM, stronger effect = lower value; double positive events: measured here: CD8+/vesicle+ event percentage.
Assay [7] has as its target Integrin beta-1 (Homo sapiens) + Integrin alpha-4 (Homo sapiens) (UniProt P13612+P05556). The experiment in a line: inhibition of HUTS-21 binding to VLA-4, pilot screen, VLA-4 allosteric modulator project, U937 cells, HUTS-21 mAb, flow cytometry, validation set (AID 2674;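 active means inhibition above 50%, about 3 SD of the validation set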;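 further: antibody binding induced by the VLA-4 ligand LDV present at three times its Kd; 0% = LDV ligand with antibody and no compound and 100% = antibody without LDV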). The conditions noted are these: HUTS-21 LIBS mAb binding, at 6.7 µM, stronger effect = higher value.
The nature of assay [8]: superoxide lowering in aged yeast cells, pilot screen, validation compound set (AID 2706;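 active means superoxide response below 65% of plate, a cut near 3 SD across the whole screen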;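 further: yeast exposed to compound for one week at 30 degrees C before staining; 100% = mean of all compound wells on the same plate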). The conditions noted are these: S. cerevisiae aging, superoxide DHE fluorescence; at 10 µM; stronger effect = lower value.
The target in assay [9] is Beta-adrenergic receptor kinase 1 (Homo sapiens) (UniProt P25098). The experiment in a line: GRK2 binders displacing RNA aptamer, biochemical, validation, human GRK2, bead flow cytometry (AID 488806;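 active means aptamer binding inhibition above 30%, about 3 SD of noise from non-fluorescent compounds; inactive means inhibition at or below 30%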). The note with it: bead-bound GRK2, FAM-aptamer displacement, at 10 µM, stronger effect = higher value.
The target in assay [10] is Beta-2 adrenergic receptor (Homo sapiens) (UniProt P07550). The experiment in a line: beta2AR agonists driving receptor internalization, pilot screen, cell-based, FAP fluorogen, flow cytometry, validation set (AID 504459;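 active means percent response above 42, roughly 3 SD of non-fluorescent test compounds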;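 further: agonist-driven loss of surface beta2AR via internalization measured by FAP dye flow cytometry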). The note with it: Am2.2-beta2AR cells, FAP surface receptor flow cytometry; at 10 µM; stronger effect = higher value.
Assay [11] has as its target AP-2 complex subunit beta (Homo sapiens) (UniProt P63010). In words: inhibitors of arrestin peptide binding to AP2, pilot screen, biochemical, validation set, GST-AP2 beads, flow cytometry (AID 504541;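 active means inhibition above 54%, about 3 SD of non-fluorescent compounds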;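 further: AP2 carries R879A mutation and is captured from E. coli lysate; bead-bound FITC arrestin peptide fluorescence measuring arrestin peptide binding to AP2; 0% = DMSO wells and 100% = excess unlabeled arrestin peptide control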). The note with it: FITC arrestin peptide, at 10 µM, stronger effect = higher value.
Assay [12] in a line: yeast V-ATPase proton transport modulators, S. cerevisiae, pHLuorin, HTS validation (AID 504600; in the data active means response above about 15%;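 further: plate controls were DMSO for no effect and reference compound for full effect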). The conditions noted are these: S. cerevisiae pHLuorin cytosolic pH, at 10 µM, stronger effect = higher value.
The subject of assay [13] is anti-desmoglein-3 scFv antibody binding to human DSG3. In words: inhibitors of anti-DSG3 scFv binding to DSG3, pilot screen, biochemical, validation compound set, bead-based, flow cytometry (AID 588368;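 active means binding below the plate cutoff, the plate median minus 3 SD, with a reading above zero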;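 further: signal is the median channel fluorescence of bead-bound GFP antibody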). The conditions noted are these: Protein G beads, DSG3-Fc, scFv-GFP binding, at 10 µM, stronger effect = lower value.
Assay [14] deals with Lethal factor (Bacillus anthracis) (UniProt P15917). In words: Lethal factor protease inhibitors, Bacillus anthracis, multiplex microsphere cleavage assay, validation set (AID 588461). The conditions noted are these: flow cytometry, at 10 µM, stronger effect = higher value.
Assay [15] can be described thus: inhibitors of fungal efflux pumps CDR1, CDR2, MDR1, pilot screen, validation compound set, multiplex, phenotypic (AID 588506;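 active means efflux inhibition above 0.42, the validation set average plus 4 SD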;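 further: Nile Red retained in cells so higher fluorescence means more efflux inhibition; 0 = negative control wells and 1 = enniatin B 25 µM full block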). The conditions noted are these: S. cerevisiae pump-expressing triplex, Nile Red efflux flow cytometry; at 10 µM; stronger effect = higher value.
In assay [16] the target is ATP-binding cassette sub-family B member 6 (Homo sapiens) (UniProt Q9NP58). The experiment in a line: ABCB6 transporter inhibitors, pilot screen, K562-ABCB6 cells, flow cytometry, validation set (AID 588550;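 active means inhibition above the screen-wide mean plus 3 SD, about 51%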;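 further: 0% = DMSO wells and 100% = benzethonium chloride 70 µM positive control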). The note with it: K562-ABCB6 porphyrin accumulation, 1 h, at 10 µM, stronger effect = higher value.
Assay [17] in a line: promoters of myeloid differentiation in arrested cells, primary screen, cell-based, GFP/MAC1 double positive, flow cytometry, validation set (AID 588685;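 active means differentiation response of at least 50%, scaled between solvent and reference control, from cells with both markers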;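 further: compound exposure lasts four days before antibody staining and flow analysis; 0% = DMSO wells and 100% = 5 µM fulvestrant positive control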). The note with it: ER-HoxA9 marrow cells, stronger effect = higher value.
The mark [18] stands for this setting: measured here: daughter cell gate.
[19] abbreviates: measured here: mother cell gate.
[20] abbreviates: measured here: mother cell gate response.

The source made the active and inactive calls. Unless noted, how the calls were made is not given here.

Beta-adrenergic receptor kinase 1 (Homo sapiens), sequence (P25098 whole entry, looked up): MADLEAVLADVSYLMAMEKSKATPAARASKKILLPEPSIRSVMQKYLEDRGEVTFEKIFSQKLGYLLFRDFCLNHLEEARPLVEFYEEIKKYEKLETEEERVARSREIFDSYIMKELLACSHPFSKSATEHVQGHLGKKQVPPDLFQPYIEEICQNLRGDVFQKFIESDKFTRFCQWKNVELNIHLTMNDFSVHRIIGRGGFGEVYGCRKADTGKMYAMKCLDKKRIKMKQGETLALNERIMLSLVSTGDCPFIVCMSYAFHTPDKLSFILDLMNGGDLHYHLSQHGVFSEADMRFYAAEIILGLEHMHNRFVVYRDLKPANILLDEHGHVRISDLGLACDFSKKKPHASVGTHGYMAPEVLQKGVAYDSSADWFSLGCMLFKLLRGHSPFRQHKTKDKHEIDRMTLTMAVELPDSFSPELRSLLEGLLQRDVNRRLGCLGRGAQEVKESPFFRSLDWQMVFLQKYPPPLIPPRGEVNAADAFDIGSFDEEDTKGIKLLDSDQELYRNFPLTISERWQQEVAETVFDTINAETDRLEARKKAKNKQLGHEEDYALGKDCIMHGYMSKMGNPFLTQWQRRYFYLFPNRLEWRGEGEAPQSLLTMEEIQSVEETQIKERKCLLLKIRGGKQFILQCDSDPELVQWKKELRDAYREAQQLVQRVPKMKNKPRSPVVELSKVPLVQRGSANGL
ATP-binding cassette sub-family B member 6 (Homo sapiens), sequence (Q9NP58 whole entry, looked up): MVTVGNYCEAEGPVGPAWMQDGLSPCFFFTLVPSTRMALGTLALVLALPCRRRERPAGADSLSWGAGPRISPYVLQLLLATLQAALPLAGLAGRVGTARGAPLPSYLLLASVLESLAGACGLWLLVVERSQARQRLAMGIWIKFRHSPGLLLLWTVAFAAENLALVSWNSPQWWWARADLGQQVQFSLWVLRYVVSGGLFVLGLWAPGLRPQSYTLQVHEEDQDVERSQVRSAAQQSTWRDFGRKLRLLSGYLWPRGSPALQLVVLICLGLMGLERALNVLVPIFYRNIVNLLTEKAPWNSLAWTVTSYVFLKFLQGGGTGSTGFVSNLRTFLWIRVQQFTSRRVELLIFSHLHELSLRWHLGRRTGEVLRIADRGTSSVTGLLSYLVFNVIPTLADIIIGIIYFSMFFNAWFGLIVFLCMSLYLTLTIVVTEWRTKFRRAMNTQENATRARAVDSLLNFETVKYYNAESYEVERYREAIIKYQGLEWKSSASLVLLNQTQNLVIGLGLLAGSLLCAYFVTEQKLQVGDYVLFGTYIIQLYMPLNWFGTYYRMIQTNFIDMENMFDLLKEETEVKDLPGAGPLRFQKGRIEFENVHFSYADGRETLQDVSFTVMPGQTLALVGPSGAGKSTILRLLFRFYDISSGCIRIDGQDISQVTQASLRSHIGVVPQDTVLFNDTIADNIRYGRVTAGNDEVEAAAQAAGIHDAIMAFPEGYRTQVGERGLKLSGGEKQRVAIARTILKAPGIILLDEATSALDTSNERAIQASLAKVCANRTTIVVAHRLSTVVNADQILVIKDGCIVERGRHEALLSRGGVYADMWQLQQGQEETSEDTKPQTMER
Beta-2 adrenergic receptor (Homo sapiens), sequence (P07550 whole entry, looked up): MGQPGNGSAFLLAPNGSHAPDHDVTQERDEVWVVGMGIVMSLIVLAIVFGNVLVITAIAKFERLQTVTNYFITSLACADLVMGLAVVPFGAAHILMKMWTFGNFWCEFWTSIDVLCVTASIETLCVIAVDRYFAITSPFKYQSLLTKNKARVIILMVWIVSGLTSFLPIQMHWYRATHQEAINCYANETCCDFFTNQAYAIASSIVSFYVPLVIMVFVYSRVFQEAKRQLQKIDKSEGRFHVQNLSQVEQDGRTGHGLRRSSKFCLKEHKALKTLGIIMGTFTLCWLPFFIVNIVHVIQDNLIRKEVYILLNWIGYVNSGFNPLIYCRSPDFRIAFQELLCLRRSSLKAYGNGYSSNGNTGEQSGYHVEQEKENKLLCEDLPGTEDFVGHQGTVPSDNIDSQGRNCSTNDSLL
Integrin beta-1 (Homo sapiens) + Integrin alpha-4 (Homo sapiens), sequence (P05556 whole entry, looked up): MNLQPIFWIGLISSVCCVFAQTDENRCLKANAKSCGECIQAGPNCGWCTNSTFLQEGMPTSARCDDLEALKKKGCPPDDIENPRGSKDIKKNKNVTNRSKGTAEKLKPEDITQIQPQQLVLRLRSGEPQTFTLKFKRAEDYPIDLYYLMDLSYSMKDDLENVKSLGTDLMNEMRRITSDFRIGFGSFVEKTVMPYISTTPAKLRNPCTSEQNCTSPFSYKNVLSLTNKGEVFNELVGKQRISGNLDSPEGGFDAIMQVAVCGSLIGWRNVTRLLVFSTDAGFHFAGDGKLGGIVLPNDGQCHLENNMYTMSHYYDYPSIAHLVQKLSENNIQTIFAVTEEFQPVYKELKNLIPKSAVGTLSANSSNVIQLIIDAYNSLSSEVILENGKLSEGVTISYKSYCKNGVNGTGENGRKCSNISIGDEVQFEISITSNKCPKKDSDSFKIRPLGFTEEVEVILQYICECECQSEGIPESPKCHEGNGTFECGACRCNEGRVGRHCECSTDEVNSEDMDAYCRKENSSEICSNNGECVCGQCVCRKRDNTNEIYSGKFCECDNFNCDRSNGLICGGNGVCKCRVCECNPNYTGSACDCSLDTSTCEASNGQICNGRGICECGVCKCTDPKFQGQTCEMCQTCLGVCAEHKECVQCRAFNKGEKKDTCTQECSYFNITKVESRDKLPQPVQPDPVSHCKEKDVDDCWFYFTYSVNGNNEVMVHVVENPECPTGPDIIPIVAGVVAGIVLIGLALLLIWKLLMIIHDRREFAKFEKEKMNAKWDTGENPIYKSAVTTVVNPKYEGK
Integrin beta-1 (Homo sapiens) + Integrin alpha-4 (Homo sapiens), sequence (P13612 whole entry, looked up): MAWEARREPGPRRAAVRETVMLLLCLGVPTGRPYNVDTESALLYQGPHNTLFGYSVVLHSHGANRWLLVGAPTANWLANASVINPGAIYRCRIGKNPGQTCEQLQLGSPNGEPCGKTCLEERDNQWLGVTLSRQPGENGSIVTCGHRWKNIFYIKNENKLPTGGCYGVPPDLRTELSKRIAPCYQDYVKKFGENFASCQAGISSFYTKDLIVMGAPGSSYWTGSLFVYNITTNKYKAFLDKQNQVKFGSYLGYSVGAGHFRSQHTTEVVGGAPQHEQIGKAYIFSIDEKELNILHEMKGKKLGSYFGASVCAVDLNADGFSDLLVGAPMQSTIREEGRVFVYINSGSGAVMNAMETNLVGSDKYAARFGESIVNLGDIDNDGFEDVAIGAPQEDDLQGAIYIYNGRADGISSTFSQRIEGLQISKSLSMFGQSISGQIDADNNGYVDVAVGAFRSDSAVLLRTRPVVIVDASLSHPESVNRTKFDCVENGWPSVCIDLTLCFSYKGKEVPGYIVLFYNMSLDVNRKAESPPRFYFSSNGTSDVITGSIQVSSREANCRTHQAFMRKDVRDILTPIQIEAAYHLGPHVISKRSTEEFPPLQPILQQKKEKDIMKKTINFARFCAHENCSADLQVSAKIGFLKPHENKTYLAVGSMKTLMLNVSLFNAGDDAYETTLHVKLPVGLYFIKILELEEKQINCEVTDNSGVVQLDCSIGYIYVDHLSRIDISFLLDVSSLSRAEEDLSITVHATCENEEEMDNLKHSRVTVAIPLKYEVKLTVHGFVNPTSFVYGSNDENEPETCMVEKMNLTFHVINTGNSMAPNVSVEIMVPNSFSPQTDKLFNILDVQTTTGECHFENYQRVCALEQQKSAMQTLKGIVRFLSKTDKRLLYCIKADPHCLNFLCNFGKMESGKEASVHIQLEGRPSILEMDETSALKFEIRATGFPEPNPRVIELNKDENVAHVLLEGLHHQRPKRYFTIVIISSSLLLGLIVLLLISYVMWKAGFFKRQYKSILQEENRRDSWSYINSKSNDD
Lethal factor (Bacillus anthracis), sequence (P15917 whole entry, looked up): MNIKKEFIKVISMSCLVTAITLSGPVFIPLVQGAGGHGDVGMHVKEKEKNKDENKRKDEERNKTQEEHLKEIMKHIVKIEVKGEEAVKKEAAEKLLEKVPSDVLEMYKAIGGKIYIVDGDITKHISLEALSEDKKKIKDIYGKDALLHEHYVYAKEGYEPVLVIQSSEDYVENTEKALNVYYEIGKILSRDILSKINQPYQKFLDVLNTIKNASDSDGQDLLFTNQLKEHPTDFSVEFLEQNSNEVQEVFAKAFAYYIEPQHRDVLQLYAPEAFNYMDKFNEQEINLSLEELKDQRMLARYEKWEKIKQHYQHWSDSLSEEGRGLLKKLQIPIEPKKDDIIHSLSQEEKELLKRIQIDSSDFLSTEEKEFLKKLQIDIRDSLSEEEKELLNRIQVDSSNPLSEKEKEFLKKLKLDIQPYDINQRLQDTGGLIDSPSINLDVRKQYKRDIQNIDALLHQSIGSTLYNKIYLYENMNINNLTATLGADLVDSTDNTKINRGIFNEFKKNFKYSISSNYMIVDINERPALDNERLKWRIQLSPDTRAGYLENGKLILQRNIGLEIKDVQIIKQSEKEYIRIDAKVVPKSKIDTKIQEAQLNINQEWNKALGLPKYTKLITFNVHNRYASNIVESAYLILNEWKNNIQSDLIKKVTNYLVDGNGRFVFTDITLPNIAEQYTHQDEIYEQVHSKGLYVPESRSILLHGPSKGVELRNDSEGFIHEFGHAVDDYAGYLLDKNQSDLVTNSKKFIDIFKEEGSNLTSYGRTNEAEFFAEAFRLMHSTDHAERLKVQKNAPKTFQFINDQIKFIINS

Broadly, the inhibition is the relative decrease from the control value, in per cent. Consider `CS(=O)(=O)Nc1ccc([N+](=O)[O-])cc1Oc1ccccc1`, for which the inhibition in assay [1] was 0% (inactive); in assay [2], -0.9% (inactive).

For `CC1(C)OC(c2ccccc2)=C/C(=C/C=C2C(=O)NC(=S)NC2=O)O1`, the GFP response vs DMSO was 97.8% (inactive) in assay [3], 99.3% in assay [3] (setting [18]) and 98.5% in [3] (setting [19]). Besides, the GFP response relative to DMSO was 203% (active) in [4] and 160% in [4] (setting [20]). Further, the GFP response, % of DMSO in assay [5] was 119% (inactive); in [5] (setting [18]), 121%; in assay [5] (setting [19]) it was 117%.

In turn, `CCCC(=O)OCC[N+](C)(C)C` gave a double positive events in assay [6] of 63.6%. In addition, the vesicle binding response in [6] is 145% (inactive). The inhibition was 14.2% (inactive) in assay [7]; 5.57% (inactive) in assay [11]; -3.8% (inactive) in [1]; -2.9% (inactive) in [2]; 1.4% (inactive) in assay [14]; 13% (inactive) in assay [16]. Besides, the superoxide response (% of plate) in assay [8] is 92.5% (inactive). Besides, the aptamer binding inhibition in [9] is 4% (inactive). For the same molecule, the values for the response in assay [10] and in assay [12] were 9.88% (inactive) and 5.81% (inactive), respectively. For the same molecule, the binding (% of control) in assay [13] is 108% (inactive). Further, the efflux inhibition (fraction of control) in [15] was -0.06 (inactive). The differentiation response in [17] was 2.46% (inactive).

`O=C1CSC2N1CCNC21CCCCC1` (configuration not stated): the double positive events in assay [6] came out at 64.1%. Moreover, in assay [6], the vesicle binding response is 191% (inactive). In addition, the inhibition is -31.6% (inactive) in [7]; 4.77% (inactive) in assay [11]; -1% (inactive) in assay [1]; 1% (inactive) in assay [2]; -3.4% (inactive) in assay [14]; 42% (inactive) in assay [16]. Further, in assay [9], the aptamer binding inhibition is 0% (inactive). In addition, the response is 2.41% (inactive) in assay [10] and 2.26% (inactive) in assay [12]. In addition, in [13], the binding (% of control) was 112% (inactive). Also, the efflux inhibition (fraction of control) in assay [15] is 1.11 (active). In addition, in [17], the differentiation response is 28.6% (inactive).

With `CN1[C@@H]2CC[C@H]1CC(OC(=O)C1C=Nc3ccccc31)C2` (some centres not stated), in assay [6], the double positive events was determined as 52.3%. The vesicle binding response in [6] is 136% (inactive). The inhibition in [7] was 20.3% (inactive); in assay [11] it was -15.4% (inactive); in assay [1], 1.4% (inactive); in assay [2], -0.6% (inactive); in assay [14], 4.3% (inactive); in assay [16] it was 7% (inactive). Moreover, the superoxide response (% of plate) in assay [8] is 111% (inactive). Also, the aptamer binding inhibition in assay [9] was 0% (inactive). Further, the response in [12] is -15% (inactive). The binding (% of control) in [13] was 93.3% (inactive). Also, the efflux inhibition (fraction of control) in [15] is -0.2 (inactive). In addition, the differentiation response in [17] is -3.43% (inactive).

For `C[C@]12CCC(=O)C(O)=C1CC[C@@H]1[C@@H]2CC[C@]2(C)C(=O)CC[C@@H]12`, the values for the GFP response vs DMSO in assay [3], in assay [3] (setting [18]) and in assay [3] (setting [19]) were 99.3% (inactive), 97.5% and 99.2%, respectively. In addition, the GFP response relative to DMSO was 102% (inactive) in assay [4], 102% in assay [4] (measured here: daughter cell gate response) and 103% in assay [4] (setting [20]). Moreover, the GFP response, % of DMSO in assay [5] is 104% (inactive); in assay [5] (setting [18]), 103%; in [5] (setting [19]) it was 105%. The double positive events in [6] came out at 68.3%. Also, the vesicle binding response in assay [6] is 118% (inactive). Moreover, the inhibition is 10.3% (inactive) in assay [7]; 0.25% (inactive) in assay [11]; 0.8% (inactive) in [1]; -1.4% (inactive) in assay [2]; -6.6% (inactive) in assay [14]; 21% (inactive) in [16]. In assay [8], the superoxide response (% of plate) was 97.5% (inactive). The aptamer binding inhibition in assay [9] is 1% (inactive). Further, the response in [10] was 4.26% (inactive); in assay [12] it was -1.14% (inactive). The binding (% of control) in assay [13] was 110% (inactive). Further, the efflux inhibition (fraction of control) in assay [15] is -0.17 (inactive). For the same molecule, the differentiation response in [17] was 3.28% (inactive).
